Values joined by “and” are separate entries in the source; they are usually repeats but may differ in a detail not shown here. Equal values may be shown once. About 1,200 (0.39%) of roughly 310,000 compounds were called active. No rule for the calls is given here. These entries were drawn from the full list. Results with a measured potency or affinity are listed apart.
Molecular target: Large T antigen (Simian virus 40) (UniProt P03070)
Test: TAg ATPase/helicase activity blockers – biochemical (AID 1903)
Settings: SV40 large T antigen ATPase/helicase inhibition assay; at 20 µM; hits give high values

Chain of Large T antigen (Simian virus 40) (P03070 whole entry, looked up): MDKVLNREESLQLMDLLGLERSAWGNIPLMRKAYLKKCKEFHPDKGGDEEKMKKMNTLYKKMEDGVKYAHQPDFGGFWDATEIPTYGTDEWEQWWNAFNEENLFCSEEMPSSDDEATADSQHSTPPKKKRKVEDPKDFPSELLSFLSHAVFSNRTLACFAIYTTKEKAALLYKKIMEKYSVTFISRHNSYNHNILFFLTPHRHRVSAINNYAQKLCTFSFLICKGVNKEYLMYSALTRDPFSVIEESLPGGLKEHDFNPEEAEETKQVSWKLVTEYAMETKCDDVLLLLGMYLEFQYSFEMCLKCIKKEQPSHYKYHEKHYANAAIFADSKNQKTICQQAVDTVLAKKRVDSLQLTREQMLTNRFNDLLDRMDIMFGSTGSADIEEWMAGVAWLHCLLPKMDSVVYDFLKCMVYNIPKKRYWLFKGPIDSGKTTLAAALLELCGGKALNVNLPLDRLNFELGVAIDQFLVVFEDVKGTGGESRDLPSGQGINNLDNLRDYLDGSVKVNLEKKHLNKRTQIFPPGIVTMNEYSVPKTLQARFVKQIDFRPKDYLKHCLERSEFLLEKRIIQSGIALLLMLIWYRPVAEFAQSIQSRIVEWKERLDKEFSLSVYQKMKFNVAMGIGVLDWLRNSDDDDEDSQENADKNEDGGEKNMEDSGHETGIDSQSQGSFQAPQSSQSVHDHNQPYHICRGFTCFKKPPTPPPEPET

inhibition, inactive:
CC1=CN2C(=NC(=O)CC2(C)C(=O)N(CC(=O)NC2CCCC2)Cc2ccccc2)C=C1 (centres undefined) 3.88%
Oc1ccc(Nc2nc(-c3ccc4ccccc4c3)cs2)cc1 35.8%
CCCc1cc(=O)[nH]c(Nc2ccc(Cl)cc2)n1 16.6%
COc1c(CC=C(C)C)c(O)cc2oc(=O)c3c4ccc(O)cc4oc3c12 21.6%
Cc1c(O)c2ccccc2oc1=O 8.49%
O=C1C=C(NC2CC2)C2(CCCCC2)O1 6.12%
C=CCN1C(=O)C2C3C=CC(C2C1=O)C1C2C(=O)N(CC=C)C(=O)C2C31 (centres undefined) 0.93%
Cc1oc2c(C)c(O)ccc2c(=O)c1-c1cnn(-c2ccccc2)c1 12.9%
Cc1oc2cc(O)ccc2c(=O)c1-c1cnn(-c2ccccc2)c1 1.6%
CC(C)N1C(=O)CCC1C(=O)NCc1ccco1 (centres undefined) 10.9%
CCOC(=O)C1=C(CC)Nc2ccccc2N=C1NC(=O)Cn1cnc2ccccc2c1=O -2.64%
S=C(NCC1CCCO1)N1CCN(c2ccccc2)CC1 (centres undefined) 8.18%
CC(C)(C)OC(=O)NCCCC[C@H](NC(=O)c1nc[nH]c1C(=O)NC1CCN(C(=O)OC(C)(C)C)CC1)C(=O)OC(C)(C)C 3.23%
O=[N+]([O-])c1cccc(-c2ncc3ccccn23)c1 -2.83%
Nc1c(-c2cccc([N+](=O)[O-])c2)nc2ccccn12 15.8%
Cc1cc(NC(=O)CSCC(=O)Nc2cc(C(F)(F)F)ccc2N2CCCC2)no1 4.79%
Nc1ncnc2c1ncn2CCOc1ccccc1 3.18%
O=C(N/N=C/c1ccc(O)c(Br)c1)c1cc2c(ccc3ccccc32)o1 -8.03%
O=C(N/N=C/c1cc(Cl)c(O)c(Cl)c1)c1cc2c(ccc3ccccc32)o1 29.3%
O=C(CCc1ccccc1)NNC(=O)c1ccccc1F 10.9%
Cc1ccc(Nc2nc(-c3sc(C)nc3C)cs2)cc1 3.8%
Cc1nc(C)c(-c2csc(Nc3ccc(F)cc3)n2)s1 6.12%
COc1ccc(/C(C)=N\NC(=O)c2ccc3c(c2)OCO3)cc1OC 1.47%
Cc1c(NS(=O)(=O)c2cc(C(=O)NCCN(C)C)ccc2Cl)c(=O)n(-c2ccccc2)n1C 10.6%
C=CCN1C(=O)CSC1=Nc1ccc(O)cc1 27.9%
COc1ccc(N=C2SCC(=O)N2c2ccc(OC)cc2)cc1 13.7%
Cc1cccc(C(=O)NCC(=O)NCC2COc3ccccc3O2)c1 (centres undefined) 23.4%
CCOc1c(/C=C(\C#N)C(N)=O)c2ccccc2n1CC 3.23%
COc1ccc(Oc2nc3ccccc3n3cccc23)cc1 5.06%
CCc1ccc2[nH]c(=O)c(C(c3nnnn3CCOC)N3CCN(c4ccc(F)cc4)CC3)cc2c1 (centres undefined) 16.5%
CCc1ccc2[nH]c(=O)c(C(c3nnnn3CCOC)N3CCN(c4ccccc4)CC3)cc2c1 (centres undefined) 6%
CSCc1cc(N2CCOCC2)nc(-c2ccccc2)n1 9.12%
O=C(Cc1ccc([N+](=O)[O-])cc1)c1c(O)cc(O)cc1O 28%
O=C(CN1C(=O)c2ccccc2S1(=O)=O)Nc1ccccc1 18.1%
COC(=O)CSC1=NS(=O)(=O)c2ccccc21 5.69%
NS(=O)(=O)c1ccc(NC(=O)c2cccc(N3C(=O)c4ccccc4C3=O)c2)cc1 7.91%
COC(=O)CCC(=O)Nc1ccc(N=Nc2ccccc2)cc1 8.53%
COc1ccc(-c2nc(-c3ccccc3)[nH]c(=O)c2C#N)cc1 9.65%
Clc1cc(Cl)cc(C2=NC(Cc3ccccc3)CO2)c1 (centres undefined) 4.6%
COc1ccc(C2C(C#N)=C(N)N(N(C)C)C3=C2C(=O)CCC3)cc1 (centres undefined) 6.69%
COc1ccc(C[C@H]2COC(=O)[C@@H]2Cc2ccc(OC3OC(CO)C(O)C(O)C3O)c(OC)c2)cc1OC (some centres undefined) 11.3%
COc1cc(/C=C/CO)ccc1O[C@@H]1O[C@H](CO)[C@@H](O)[C@H](O)[C@H]1O 1.74%
CCCCOc1ccc(C(=O)NCC(=O)N2CCN(Cc3ccc4c(c3)OCO4)CC2)cc1 14%
COc1ccc(NC(=O)COc2ccc(C)cc2)c([N+](=O)[O-])c1 5.55%
O=C(NCCOCCNC(=O)OCc1ccccc1)OCc1ccccc1 24.2%
CCOC(=O)c1c(NC(C)=O)sc2c(OC)c(Br)ccc12 1.77%
CCOC(=O)c1c(NC(C)=O)sc2c(O)c(Br)ccc12 12.8%
Cc1cc(C)c(C)c(OCCOCCNCc2ccccc2)c1 -32.9%
COc1ccc(NC(=O)CN(C)Cc2c(F)cccc2Cl)cc1S(=O)(=O)N1CCCCC1 4.49%
CN1C(=O)SC(Nc2ccc(F)cc2)C1=O (centres undefined) 20.7%
CN1C(=O)SC(Nc2ccccc2)C1=O (centres undefined) 5.64%
CCN(CC)S(=O)(=O)c1cccc(-c2cn3cc(C)ccc3n2)c1 8.06%
O=C(NCCC1CCCCN1S(=O)(=O)c1ccccc1)C(=O)NCc1ccncc1 (centres undefined) 4.13%
COc1ccc(-c2cc(C(F)(F)F)nc(N3CCN(C)CC3)n2)cc1 1.63%
C/C(=N\NC(=O)CSc1nc2ccccc2o1)c1cccc(O)c1 14.6%
C/C(=N/NC(=O)CSc1nc2ccccc2n1C)c1ccncc1 1.08%
CC(=O)Nc1ccc(NC(=O)CSc2nc3ccccc3o2)cc1 5.88%
C/C(=N/NC(=O)CSc1nc2ccccc2n1C)c1ccco1 -1.06%
O=C(NC1CCCCC1)C1CCCN1S(=O)(=O)c1ccc(Cl)cc1 (centres undefined) -4.64%
O=C(C1CC1)N1CCN(C(c2ccccc2)c2ccccc2)CC1 20.8%
COc1ccc(NC(=S)N2CCC(NC(=O)c3cccc(C)c3)CC2)cc1 19.3%
FC(F)(F)Oc1ccc(Nc2nc3ccccc3o2)cc1 17%
CS(=O)(=O)c1ccccc1C(=O)Nc1cccc(-c2nc3ccccc3o2)c1 6.81%
CCNC(=S)N/N=C/c1ccc(-c2ccccc2)o1 9.76%
CC(C)Cn1c(=O)c2ccccc2c2ccccc2c1=O 13.4%
O=C(NNC(=O)c1ccccc1-n1cccc1)c1ccc(Cl)cc1 6.79%
CCOc1cc(NS(=O)(=O)c2ccc(NC(C)=O)cc2)c(OCC)cc1NC(=O)C(C)C 9.09%
CCOc1cc(NC(=S)NC)c(OCC)cc1NC(=O)c1cccs1 9.37%
CCCCNC(=O)CNC(=O)c1nn(-c2ccc(OC)cc2OC)c(=O)c2ccccc12 4.78%
CCN(CC)c1ccc(/C=N\NC(N)=O)cc1 24.1%
CN(C)c1ccc(/C=N/O)cc1 37.8%
CCN(Cc1ccccc1)c1ccc(/C=N/N2CCOCC2)cc1 32.1%
CN(c1ccccc1)c1ccc(/C=N/N2CCOCC2)cc1 32.7%
COc1cc(OC)cc(C(=O)Nc2ccc(NC(=O)c3ccco3)c(C)c2)c1 20%
CCOC(=O)c1cccc(NC(=O)CN2CCN(c3ccc(OC)cc3)CC2)c1 38.2%
C=CCC1(CC=C)CCCN1C(=O)CC1C(=O)NCCN1Cc1ccc(OC)c(OC)c1 (centres undefined) 10.2%
O=C(NC1CCC(O)CC1)c1cccc2cccnc12 (centres undefined) 3.23%
O=C(NNC(=S)NC(=O)c1ccccc1[N+](=O)[O-])c1ccccc1O 31.4%
O=C(OCC1OC(n2ncc(=O)[nH]c2=O)C(OC(=O)c2ccccc2)C1OC(=O)c1ccccc1)c1ccccc1 (centres undefined) 6.13%
Cc1cn(C2OC(COC(=O)c3ccccc3)C(OC(=O)c3ccccc3)C2OC(=O)c2ccccc2)c(=O)[nH]c1=O (centres undefined) 4.67%
COC1OC(COC(=O)c2ccccc2)C(OC(=O)c2ccccc2)C1OC(=O)c1ccccc1 (centres undefined) 3.67%
O=C(OCC1OC(n2ccc(=O)[nH]c2=O)C(O)C1OC(=O)c1ccccc1)c1ccccc1 (centres undefined) 11.7%
CC(CCc1ccc(O)cc1)NC1C2CC3CC(C2)CC1C3 (centres undefined) 2.61%
Cc1ccc(NC(=O)c2cc3ccccc3cc2O)cc1 0.83%
CCOC(=O)c1nn(-c2ccc3ccccc3c2)cc1O 27.5%
Cc1ccc(/C=C2\NC(=S)NC2=O)cc1[N+](=O)[O-] 10.5%
CN(C)c1ccc(/C=N/NC(N)=S)cc1[N+](=O)[O-] 3.04%
CC(C)OP(=O)(OC(C)C)C(C)NC(=O)Cc1ccccc1 (centres undefined) 8.79%
Cc1ccn2cc(-c3ccc(Br)cc3)nc2c1 8.41%
CC(=O)Nc1cccc(-c2cn3ccc(C)cc3n2)c1 11.2%
Brc1ccc(-c2cn3ccccc3n2)cc1 9.2%
Fc1ccc(-c2cn3ccccc3n2)cc1 0.64%
Cc1noc(C)c1C(=O)Nc1c(F)cc(F)cc1Br 0.97%
COc1cc(/C=C/C(=O)OCC(=O)NCc2ccco2)ccc1OC(F)F 8.29%
COc1ccc(CSc2nnc(-c3ccncc3)n2C)cc1F 3.25%
NS(=O)(=O)c1cccc2cccnc12 10.6% and 4.71%
CNS(=O)(=O)c1cccc2cccnc12 -1.68%
O=S(=O)(Nc1ccc(Cl)cc1)c1cccc2cccnc12 7.28%
O=S(=O)(Nc1ccc(Br)cc1)c1cccc2cccnc12 11.5%

From PubChem BioAssay AID1903 (Southern Research Specialized Biocontainment Screening …, 2009)
